A short description of assay [1]: Nuclear factor erythroid 2-related factor 2/antioxidant responsive element (Nrf2/ARE) small molecule agonists: qHTS cell viability counter screen in human keratinocytes (AID 1919968; active = well fitted curve in the direction sought with a large enough effect in the repeat runs; an effect the other way counts as inactive or inconclusive; also: nearly all actives have a fitted effect of over 55% in size; also: potency is read from the fitted curve at half-maximal effect). Summed up: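 Cytotoxicity was multiplexed with the Nrf2/ARE luciferase assay in the same wells. Stably transfected HaCaT keratinocytes were treated with test compounds for 23 h at 37 C. Cell viability was then measured by CellTiter-Fluor fluorescence.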
In general terms: In qHTS, concentration-response curves come from the screen itself.

Assay [2] is described as follows: Nuclear factor erythroid 2-related factor 2/antioxidant responsive element (Nrf2/ARE) small molecule agonists: luciferase reporter gene qHTS assay in human keratinocytes (AID 1919969). Also: nearly all actives have a fitted effect of over 35% in size. Background: In a reporter assay the amount or activity of a reporter protein is the signal.
The target in assay [3] is Gonadotropin-releasing hormone receptor (Homo sapiens) (UniProt P30968). Nature of the assay: Human gonadotropin-releasing hormone receptor (GnRHR) small molecule agonists, calcium flux assay in GnRHR-HEK293 cells (AID 1920063). Also: nearly all actives have a fitted effect of over 35% in size. Summed up:
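Agonist activity was measured as intracellular calcium flux in HEK293 cells engineered to stably express human GnRHR. After dye loading for 1 hour at 37 C, compounds in DMSO were added and fluorescence was followed for 3 minutes.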
A general note: Calcium flux is commonly read through the fluorescence of an indicator in the cells.

Assay [4] deals with KiSS-1 receptor (Homo sapiens) (UniProt Q969F8). Nature of the assay: Human kisspeptin (KISS1R) small molecule agonists, calcium flux assay in KISS1R-HEK293 cells (AID 1920064; active = well fitted curve in the direction sought with a large enough effect in the repeat runs; an effect the other way counts as inactive or inconclusive). An outline of the steps:
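Agonist activity is monitored as intracellular calcium rise in engineered HEK293 cells carrying human KISS1R. Cells are dye-loaded for 1 h at 37 C before compound addition, and fluorescence is recorded for 3 min.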

A short description of assay [5]: p53 small molecule agonists, cell-based qHTS assay with human liver microsomes: qHTS cell viability counter screen (AID 1963579). Also: nearly all actives have a fitted effect of over 45% in size. Summed up:
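Cytotoxicity counter screen: p53RE-bla, 4,000 cells/well; 5 h settle, 37 C/5% CO2; cpd + HLM 0.5 mg/mL + NADPH 0.5 mg/mL (final); 16 h, 37 C; CellTiter-Glo, 30 min RT, luminescence.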

Assay [6] can be described thus: p53 small molecule agonists, cell-based qHTS assay with rat liver microsomes: qHTS cell viability counter screen (AID 1963580). Also: nearly all actives have a fitted effect of over 45% in size. An outline of the steps:
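Counter screen for cytotoxicity under metabolic activation: rat liver microsomes and NADPH, 0.5 mg/mL final each, added with compounds to p53RE-bla HCT-116 cells; 16 h at 37 C, then ATP luminescence read.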

Assay [7] in a line: p53 small molecule agonists, cell-based qHTS assay: qHTS cell viability counter screen (AID 1963581). Also: nearly all actives have a fitted effect of over 45% in size. Also: potency is read from the fitted curve at half-maximal effect. Summed up: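 Viability was counter-screened in parallel with the p53 agonist reporter by measuring intracellular ATP luminescence in the same HCT-116 p53RE-bla wells after 16 h compound treatment at 37 C.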
A short description of assay [8]: p53 small molecule agonists, cell-based qHTS assay (AID 1963582; active = well fitted activation curve with a large enough effect in the signal ratio in the repeat runs, not every such curve was filed as active; the % refers to the signal ratio). An outline of the steps: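 Cells carrying a p53-responsive bla reporter are treated with test compounds for 16 h at 37 C; beta-lactamase activity is then detected with LiveBLAzer B/G FRET substrate after 2 h at room temperature.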
The target in assay [9] is 5-hydroxytryptamine receptor 2A (Homo sapiens) (UniProt P28223). Nature of the assay: 5-hydroxytryptamine receptor 2A (HTR2A) small molecule antagonists, cell-based qHTS assay (AID 1963586). Also: nearly all actives have a fitted effect of over 45% in size. An outline of the steps: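 CHO cells stably expressing human HTR2A were plated for 18 h at 37 C, then loaded with calcium dye for 1 h. Compounds were preincubated 5 min at room temperature before DOI (4 nM solution) was added. Kinetic fluorescence was read for 3 min.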

The target is the same in assay [10]. Description: 5-hydroxytryptamine receptor 2A (HTR2A) small molecule agonists, cell-based qHTS assay (AID 1963587). Also: nearly all actives have a fitted effect of over 30% in size. Summed up:
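HTR2A-CHO cells, plated 18 h at 37 C/5% CO2, dye-loaded 1 h at 37 C; compounds in DMSO added by pin tool (agonist mode). Intracellular calcium flux read as kinetic fluorescence on FDSS over 2 min at 1 s intervals.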

For assay [11], the target named is Muscarinic acetylcholine receptor M1 (Homo sapiens) (UniProt P11229). Nature of the assay: Cholinergic receptor muscarinic 1 (CHRM1) small molecule agonists, cell-based qHTS assay (AID 1963589). Also: nearly all actives have a fitted effect of over 35% in size. Summed up:
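Cells were plated and incubated 18 h at 37 C/5% CO2, loaded with calcium dye for 1 h at 37 C, then treated with compounds in DMSO. Fluorescence was recorded kinetically at 1 sec intervals.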

Assay [12] can be described thus: cAMP Responsive Elements (CRE) small molecule agonists, cell-based qHTS assay (AID 1963590). Summed up: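 Cells carrying a CRE-driven beta-lactamase reporter (HEK 293T) are seeded, incubated overnight (18 h), and treated with test compounds for 3 h at 37 C; reporter activity is then detected with a FRET substrate after 2 h at room temperature.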
The nature of assay [13]: cAMP Responsive Elements (CRE) small molecule antagonists, cell-based qHTS assay (AID 1963591; active = well fitted inhibition curve with a large enough effect in the signal ratio in the repeat runs, not every such curve was filed as active; the % refers to the signal ratio). An outline of the steps:
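Cells (CRE-bla HEK 293T, DMEM with 10% dialyzed FBS and 25 mM HEPES) are seeded and incubated 18 h. Compounds are added with NKH477 agonist at 0.25 uM final for 3 h, then FRET substrate for 2 h.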

Assay [14] addresses Beta-2 adrenergic receptor (Homo sapiens) (UniProt P07550). Description: Adrenergic beta2 receptor (ADRB2) small molecule antagonists, cell-based qHTS assay (AID 1963592). Also: series mostly up to about 92 µM; nearly all actives have a fitted effect of over 50% in size. An outline of the steps:
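Assay format: CHO-ADRB2 cells, 18-20hr seeding at 37C/5% CO2, then compound plus 1nM isoproterenol agonist mix for 0.5hr RT. Homogeneous time-resolved fluorescence cAMP detection after 1hr, expressed as 665/615 nm ratio.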

Assay [15] has the same target. Description: Adrenergic beta2 receptor (ADRB2) small molecule agonists, cell-based qHTS assay (AID 1963593).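 Also: CHO cells stably overexpressing human ADRB2.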 An outline of the steps: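 CHO cells stably over-expressing ADRB2 were plated overnight at 37C, then dosed with compounds plus a stimulation mix containing 100uM IBMX and 25uM Ro-20-1724 for 0.5hr at room temperature. cAMP was measured by HTRF competition, 1hr.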

The target in assay [16] is D(2) dopamine receptor (Homo sapiens) (UniProt P14416). Description: Dopamine D2 receptor (DRD2) small molecule agonists, cell-based qHTS assay (AID 1963594). Also: nearly all actives have a fitted effect of over 35% in size. Summed up: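 HEK293 cells stably expressing DRD2 were cultured 24 h at 37 C, then given Ro20-1724 (0.1 mM final) and compounds for 10 min at room temperature. NKH477 (200nM) was then added for 30 min. cAMP was read by HTRF.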

The target is the same in assay [17]. Description: Dopamine D2 receptor (DRD2) small molecule antagonists, cell-based qHTS assay (AID 1963595; active = well fitted inhibition curve with a large enough effect in the signal ratio in the repeat runs, with a control signal flat; the % refers to the signal ratio). Summed up:
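Cells were plated and grown for 24 h at 37 °C. Ro20-1724 (0.1 mM final) went in first, then compound for 10 min. NKH477 (200 nM) with quinpirole (12 nM) followed for 30 min at RT, then HTRF detection reagents for 1 h.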

For assay [18], the target named is Muscarinic acetylcholine receptor M1 (Homo sapiens) (UniProt P11229). Description: Cholinergic receptor muscarinic 1 (CHRM1) small molecule antagonists, cell-based qHTS assay (AID 1963588). Also: nearly all actives have a fitted effect of over 40% in size. Summed up:
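Compounds were tested at 15 concentrations in three independent runs. Dye-loaded CHRM1-CHO cells were exposed 5 min at room temperature before stimulation by acetylcholine added at 50nM. Intracellular calcium was read kinetically on FDSS for 3 min.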

A short description of assay [19]: p53 small molecule agonists, cell-based qHTS assay with rat liver microsomes (AID 1963578). An outline of the steps:
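Cells carrying a p53 response element–beta-lactamase reporter were plated and rested 5 h, then dosed with compound in DMSO plus rat liver microsomes and NADPH, each at 0.5 mg/mL final. After 16 h at 37 C, LiveBLAzer substrate was added for 2 h.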

Values without a mark were called inactive. Records with an inconclusive call do not appear. Activity calls are given as the source filed them. Unless noted, calls follow the shape of the full dose curve.

Chain of KiSS-1 receptor (Homo sapiens) (Q969F8 whole entry, looked up): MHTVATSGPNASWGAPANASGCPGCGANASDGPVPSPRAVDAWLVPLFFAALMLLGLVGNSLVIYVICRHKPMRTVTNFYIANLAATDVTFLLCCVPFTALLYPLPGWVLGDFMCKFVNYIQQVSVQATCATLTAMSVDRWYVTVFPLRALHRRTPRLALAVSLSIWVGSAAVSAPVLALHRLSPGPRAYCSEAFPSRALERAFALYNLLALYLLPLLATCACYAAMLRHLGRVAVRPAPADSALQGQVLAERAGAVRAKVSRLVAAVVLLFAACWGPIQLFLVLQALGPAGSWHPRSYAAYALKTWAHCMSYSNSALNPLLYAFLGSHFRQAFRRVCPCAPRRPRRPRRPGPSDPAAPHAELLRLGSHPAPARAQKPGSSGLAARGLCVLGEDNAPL
Chain of D(2) dopamine receptor (Homo sapiens) (P14416 whole entry, looked up): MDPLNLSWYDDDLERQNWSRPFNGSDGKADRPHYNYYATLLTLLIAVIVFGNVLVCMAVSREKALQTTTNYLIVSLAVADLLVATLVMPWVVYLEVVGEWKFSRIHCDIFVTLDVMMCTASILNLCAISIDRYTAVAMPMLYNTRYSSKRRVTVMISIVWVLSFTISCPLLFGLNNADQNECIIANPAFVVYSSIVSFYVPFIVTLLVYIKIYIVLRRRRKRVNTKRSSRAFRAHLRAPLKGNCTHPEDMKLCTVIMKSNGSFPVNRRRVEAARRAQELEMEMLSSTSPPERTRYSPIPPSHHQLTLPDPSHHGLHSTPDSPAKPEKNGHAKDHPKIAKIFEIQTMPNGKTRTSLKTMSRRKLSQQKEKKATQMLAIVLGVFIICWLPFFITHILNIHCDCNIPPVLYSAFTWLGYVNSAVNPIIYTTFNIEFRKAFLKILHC
Chain of Gonadotropin-releasing hormone receptor (Homo sapiens) (P30968 whole entry, looked up): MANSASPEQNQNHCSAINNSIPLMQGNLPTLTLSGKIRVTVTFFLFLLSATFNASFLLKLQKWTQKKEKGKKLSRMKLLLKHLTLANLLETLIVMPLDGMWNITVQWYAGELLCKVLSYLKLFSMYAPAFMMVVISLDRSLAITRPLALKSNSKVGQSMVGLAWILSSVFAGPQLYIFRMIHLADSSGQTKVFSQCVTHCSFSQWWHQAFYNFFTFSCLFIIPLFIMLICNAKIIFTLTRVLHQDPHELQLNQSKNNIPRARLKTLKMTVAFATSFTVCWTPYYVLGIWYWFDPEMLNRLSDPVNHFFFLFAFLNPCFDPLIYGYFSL
Chain of Beta-2 adrenergic receptor (Homo sapiens) (P07550 whole entry, looked up): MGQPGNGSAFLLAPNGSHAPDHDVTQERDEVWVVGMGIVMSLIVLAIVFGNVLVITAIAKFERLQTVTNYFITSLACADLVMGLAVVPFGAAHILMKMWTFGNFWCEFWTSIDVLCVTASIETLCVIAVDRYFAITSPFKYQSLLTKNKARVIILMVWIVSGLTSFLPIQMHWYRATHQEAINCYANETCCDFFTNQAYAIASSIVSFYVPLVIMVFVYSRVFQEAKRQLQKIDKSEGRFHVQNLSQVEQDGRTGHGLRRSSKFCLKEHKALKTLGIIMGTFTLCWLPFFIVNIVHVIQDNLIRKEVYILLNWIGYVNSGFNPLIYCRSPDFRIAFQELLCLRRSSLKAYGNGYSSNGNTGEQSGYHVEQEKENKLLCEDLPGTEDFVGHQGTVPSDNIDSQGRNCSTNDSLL
Chain of 5-hydroxytryptamine receptor 2A (Homo sapiens) (P28223 whole entry, looked up): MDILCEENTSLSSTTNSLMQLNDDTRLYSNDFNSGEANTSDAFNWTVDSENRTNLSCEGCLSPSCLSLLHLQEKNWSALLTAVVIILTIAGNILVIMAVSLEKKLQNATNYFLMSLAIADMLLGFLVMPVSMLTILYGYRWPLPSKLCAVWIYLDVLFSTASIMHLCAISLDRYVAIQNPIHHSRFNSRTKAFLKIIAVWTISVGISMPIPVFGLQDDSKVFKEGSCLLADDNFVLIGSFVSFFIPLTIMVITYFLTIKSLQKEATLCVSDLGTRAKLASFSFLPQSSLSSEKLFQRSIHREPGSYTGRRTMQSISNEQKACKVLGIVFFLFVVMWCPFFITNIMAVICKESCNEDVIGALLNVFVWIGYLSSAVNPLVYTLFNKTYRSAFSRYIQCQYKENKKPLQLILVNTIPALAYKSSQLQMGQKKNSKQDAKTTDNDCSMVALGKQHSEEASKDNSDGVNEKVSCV
Chain of Muscarinic acetylcholine receptor M1 (Homo sapiens) (P11229 whole entry, looked up): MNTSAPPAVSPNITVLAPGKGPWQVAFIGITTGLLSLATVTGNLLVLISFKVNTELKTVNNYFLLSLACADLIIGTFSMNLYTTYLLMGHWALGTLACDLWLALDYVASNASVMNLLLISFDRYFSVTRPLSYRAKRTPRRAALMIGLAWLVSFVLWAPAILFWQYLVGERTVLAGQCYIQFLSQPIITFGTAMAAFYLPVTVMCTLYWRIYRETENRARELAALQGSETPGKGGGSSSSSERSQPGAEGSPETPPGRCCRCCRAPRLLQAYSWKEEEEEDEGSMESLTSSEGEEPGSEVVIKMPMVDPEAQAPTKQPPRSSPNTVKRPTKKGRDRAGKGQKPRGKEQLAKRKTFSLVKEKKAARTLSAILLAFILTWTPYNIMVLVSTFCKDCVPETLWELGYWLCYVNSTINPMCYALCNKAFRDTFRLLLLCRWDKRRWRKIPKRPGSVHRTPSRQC

`COC(=O)c1ccc(NC(C)=O)cc1OC`: the Potency entry in assay [1], in assay [2], in [3], in assay [5], in assay [6] and in assay [7] was “inactive” each time. The Potency result in [8], in assay [9], in assay [10], in [11], in assay [12] and in assay [13] was “inactive” throughout. Besides, the Potency result in assay [14], in assay [15], in assay [16] and in [17] was “inactive” in each case. Also, the outcome in [4] was inactive.

For `CN1CCC(=C2c3ccccc3CC(=O)c3sccc32)CC1`, the Potency entry in [1], in [2], in [3], in assay [5], in assay [6] and in assay [7] was “inactive” in each case. Further, the Potency result in [8], in assay [13], in [14], in assay [16] and in assay [17] was “inactive” each time. In addition, the result in [4] was inactive.

For `Cn1c(=O)cc(Oc2ccc(F)cc2F)c2cnc(NCC(C)(C)O)nc21`, the Potency result in [1], in assay [2], in [3], in assay [5], in assay [6] and in assay [7] was “inactive” each time. Further, the Potency entry in assay [8], in assay [9], in [10], in assay [18], in assay [11] and in assay [14] was “inactive” in each case. Further, the Potency entry in assay [15], in assay [16] and in assay [17] was “inactive” each time. Moreover, the outcome in assay [4] was inactive.

Regarding `CC(=O)c1ccc2ccc3ccccc3c2c1`, the Potency result in [1], in [2], in assay [3], in assay [5], in assay [6] and in assay [7] was “inactive” in each case. For the same compound, the Potency result in assay [9], in [10], in [18], in assay [11], in assay [13] and in assay [14] was “inactive” in each case. The Potency entry in assay [16] is “inactive”. Moreover, the outcome in assay [4] was inactive.

For the compound `C[C@H](N)[C@H](O)c1cccc(O)c1`, the Potency entry in assay [1], in assay [2], in assay [3], in assay [19], in [5] and in [7] was “inactive” each time. Besides, the Potency entry in assay [8], in [18], in assay [11], in assay [12], in [13] and in assay [14] was “inactive” each time. Also, the Potency entry in assay [16] and in [17] was “inactive” throughout. Also, the outcome in assay [4] was inactive.

For the compound `O=C1OCc2ccccc21`, the Potency entry in assay [1], in [2], in assay [3], in assay [19], in assay [5] and in [7] was “inactive” each time. The Potency entry in assay [18], in assay [11], in assay [12], in [13], in assay [14] and in assay [15] was “inactive” in each case. The Potency result in assay [16] and in assay [17] was “inactive” each time. Also, the outcome in [4] was inactive.

As for `CC1=C(C(=O)OC(C)C)C(c2cccc([N+](=O)[O-])c2)C(C(=O)OC2CN(C(c3ccccc3)c3ccccc3)C2)=C(N)N1` (stereo not drawn), the figures for the Potency in [1] and in assay [7] were 8.41 µM (active) and 11.2 µM (active), respectively. Further, the Potency entry in [2], in [3], in assay [19], in [6], in [9] and in assay [10] was “inactive” throughout. Further, the Potency result in assay [18], in [11], in assay [14], in assay [15], in [16] and in assay [17] was “inactive” each time. The outcome in [4] was inactive.

As for `CC(=O)Nc1ccc(S(N)(=O)=O)cc1`, the Potency result in assay [1], in assay [2], in assay [3], in assay [5], in assay [6] and in assay [7] was “inactive” each time. Besides, the Potency entry in [8], in [9], in assay [10], in assay [11], in assay [12] and in [13] was “inactive” in each case. Moreover, in [17], the Potency result was “inactive”. Besides, the result in assay [4] was inactive.
